The panel holds about 83,000 compounds, 20% with a hit somewhere; the sample as a whole holds those more often.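 Compound tested at a single concentration for 48 hours in 96-well plates; a percent growth value below 10 was scored as active.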
How the values were obtained:
Assay in all cases: NCI-60 one-dose screen, 48 h (100 = growth as untreated, 0 = no growth, -100 = all killed)
[1] = tested on: HCT-15 colon; conditions: 10 µM unless noted
[2] = tested on: HT29 colon; conditions: 10 µM unless noted
[3] = tested on: SNB-75 CNS; conditions: 10 µM unless noted
[4] = tested on: SNB-19 CNS; conditions: 10 µM unless noted
[5] = tested on: U251 CNS; conditions: 10 µM unless noted
[6] = tested on: PC-3 prostate; conditions: 10 µM unless noted
[7] = tested on: SK-MEL-5 melanoma; conditions: 10 µM unless noted
[8] = tested on: UACC-62 melanoma; conditions: 10 µM unless noted
[9] = tested on: LOX IMVI melanoma; conditions: 10 µM
[10] = tested on: SK-MEL-28 melanoma; conditions: 10 µM unless noted

Measured: growth

O=C(O)c1ccc([N+](=O)[O-])cc1S(=O)(=O)O
inactive: [1] 106% | [2] 99% | [3] 118% | [4] 105% | [5] 94.9% | [6] 100% | [7] 99.7% | [8] 101% | [9] 98.1% | [10] 103%

O=C(OCC1CCCO1)c1ccc([N+](=O)[O-])cc1 (stereo not given)
inactive: [1] 104% | [2] 108% | [3] 85.8% | [4] 102% | [5] 91.7% | [6] 88.4% | [7] 104% | [8] 99.8% | [9] 104% | [10] 108%

Cc1cc(C(=O)c2ccccc2)cc(C)c1O
inactive: [1] 96.4% | [2] 113% | [3] 87.8% | [4] 120% | [5] 98.1% | [6] 93.5% | [7] 104% | [8] 108% | [9] 92.1% | [10] 115%

CCCCN(C=S)CCCC
inactive: [1] 98.1% | [2] 102% | [3] 87.4% | [4] 94.3% | [5] 90.3% | [6] 91.5% | [7] 101% | [8] 96.4% | [9] 106% | [10] 96.2%

CCOC(=O)/C(C#N)=C\c1c[nH]c2ccccc12
inactive: [1] 93.8% | [2] 105% | [3] 85.9% | [4] 97.6% | [5] 98.1% | [6] 99.1% | [7] 106% | [8] 85.2% | [9] 93.2% | [10] 206%

O=C(O)Cc1ccccn1
inactive: [1] 99.7% | [2] 103% | [3] 103% | [4] 101% | [5] 99% | [6] 102% | [7] 104% | [8] 106% | [9] 113% | [10] 106%

CCNc1ccc2ccccc2c1N=Nc1ccc(N=Nc2ccccc2)cc1
inactive: [1] 104% | [2] 112% | [3] 100% | [4] 112% | [5] 109% | [6] 87.1% | [7] 87.5% | [8] 72.6% | [9] 93.1% | [10] 120%

CC(CCC#N)(CCC#N)C(=O)c1ccccc1
inactive: [1] 100% | [2] 103% | [3] 96.7% | [4] 102% | [5] 109% | [6] 87.8% | [7] 109% | [8] 104% | [9] 100% | [10] 119%

Cc1cc2c(C(C)C)c(O)c(O)c(C=Nc3ccccc3[N+](=O)[O-])c2c(O)c1-c1c(C)cc2c(C(C)C)c(O)c(O)c(C=Nc3ccccc3[N+](=O)[O-])c2c1O
inactive: [1] 80.2% | [2] 93% | [3] 78% | [4] 43.9% | [5] 54.2% | [6] 65.1% | [7] 96.2% | [8] 96.5% | [9] 81.3% | [10] 98.3%

Clc1cccc(Cl)c1CSc1nc2ccccc2n2cccc12
inactive: [1] 68.2% | [2] 79.6% | [3] 86.5% | [4] 105% | [5] 95.3% | [6] 96.5% | [7] 103% | [8] 96.3% | [9] 96.4% | [10] 103%

Cc1ccnc(Nc2nc3ccccc3[nH]2)n1
inactive: [1] 101% | [2] 100% | [3] 109% | [4] 112% | [5] 103% | [6] 101% | [7] 105% | [8] 113% | [9] 97.9% | [10] 115%

O=C(Nc1ccc([N+](=O)[O-])cc1)C(=O)Nc1ccc([N+](=O)[O-])cc1
inactive: [1] 101% | [2] 91.5% | [3] 116% | [4] 99.6% | [5] 81.2% | [6] 90.5% | [7] 100% | [8] 97% | [9] 94.9% | [10] 115%

O=S(=O)(O)c1ccc(O)c(C2CCCCC2)c1
inactive: [1] 96.6% | [2] 98.6% | [3] 77.2% | [4] 104% | [5] 96.6% | [6] 98.5% | [7] 101% | [8] 109% | [9] 105% | [10] 110%

Cc1cccc(-[n+]2noc(N)n2)c1
inactive: [1] 66.4% | [2] 102% | [3] 82.1% | [4] 81.4% | [5] 86% | [6] 60.3% | [7] 97.4% | [8] 40.7% | [9] 46.9% | [10] 113%

COC1(OC)C2(Cl)C(Cl)=C(Cl)C1(Cl)C1COCC12 (stereo not given)
inactive: [1] 103% | [2] 99.3% | [3] 86.3% | [4] 100% | [5] 103% | [6] 97.6% | [7] 102% | [8] 97.4% | [9] 107% | [10] 105%

From PubChem BioAssay (NCI)
